Screens from PubChem BioAssay.
A selection: hits, their analogues and other compounds. The true share with any hit is near 10%.
CtBP-E1A inh: qHTS Assay for Inhibitors of the CtBP/E1A Interaction; actives 0.49% (n = 340,000); AlphaScreen GST-E1A/His-CtBP binding, 1536-well; hits give low values; CtBP / adenovirus E1A interaction (AlphaScreen); activity change, % (no concentration beside the values); in the data active means activity change below about -65%; inconclusive means mostly about -30% to -63%; further: on the % scale 0 is the no-effect control and ±100 the full control effect
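In 5 uL wells, 23 nL compound meets equimolar GST-E1A and His-CtBP (5X stock 125 nM each) for 2 h, 37 °C. Beads (5X, 50 ug/mL) then 1 h, 37 °C, dark.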
HP1b chromo inh: HTS for Inhibitors of HP1-beta Chromodomain Interactions with Methylated Histone Tails; Chromobox protein homolog 1 (Homo sapiens), P83916; AlphaScreen HP1-beta / biotin-H3K9me3 peptide binding; Potency, µM (series often up to 114 µM), inactives show at the highest dose activity change, negative = inhibition, hits mostly inhibitors; actives 0.56% (n = 390,000); further: potency means the concentration at half of the fitted maximal effect; nearly all actives have a fitted effect of over 70% in size
Target sequence (P83916 whole entry, looked up): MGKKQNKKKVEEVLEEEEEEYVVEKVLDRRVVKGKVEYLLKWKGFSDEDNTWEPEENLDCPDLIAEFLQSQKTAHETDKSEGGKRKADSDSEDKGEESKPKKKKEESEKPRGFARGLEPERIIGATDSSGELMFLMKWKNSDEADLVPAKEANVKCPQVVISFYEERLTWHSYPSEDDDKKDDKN
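HP1-beta protein (50 nM final) preincubated 30 min at room temperature with biotinylated H3(1-18)K9me3 peptide (50 nM) in PBS pH 7.4, 0.01% Tween-20, then compound added for 30 min. AlphaScreen streptavidin donor/nickel chelate acceptor beads (10 ug/mL final), 30 min dark, luminescence read.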
Six1-Eya2 blk: qHTS Assay for Inhibitors of the Six1/Eya2 Interaction. Homeobox protein SIX1 (Homo sapiens) + Protein phosphatase EYA2 (Homo sapiens), …. AlphaScreen GST-Six1/His-Eya2 binding, biochemical; hits give low values. activity change, % (no concentration beside the values). actives 0.56% (n = 360,000); in the data active means activity change below about -65%; inconclusive means mostly about -30% to -63%; further: on the % scale 0 is the no-effect control and ±100 the full control effect
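AlphaScreen luminescence read after one hour at 37 °C in darkness. Pin-transferred compounds met GST-Six1 and His-Eya2 protein (5X stock 250 nM/500 nM) plus glutathione donor and Ni-chelate acceptor beads (5X, 50 ug/mL).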
BAZ2B block: qHTS Assay for Inhibitors of BAZ2B; Bromodomain adjacent to zinc finger domain protein 2B (Homo sapiens), Q9UIF8; AlphaScreen BAZ2B-H3K14Ac peptide displacement; Potency, µM (top dose mostly 114 µM), for inactives: at the highest dose activity change, negative = inhibition, actives largely listed as inhibitors; actives 4.4% (n = 360,000); AID 504333, 2011; further: potency means the concentration at half of the fitted maximal effect; on the % scale 0 is the no-effect control and ±100 the full control effect; nearly all actives have a fitted effect of over 60% in size
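AlphaScreen displacement: compounds (up to 110uM) incubated 30 min at room temperature with a preformed 50 nM BAZ2B/50 nM biotinylated H3K14Ac peptide complex in PBS pH 7.4 with Tween-20. Donor and acceptor beads at 10 ug/mL final added, 20 min light-protected before reading.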
JMJD2A Tudor inh: qHTS Assay for Inhibitors of JMJD2A-Tudor Domain. Lysine-specific demethylase 4A (Homo sapiens), O75164. AlphaScreen JMJD2A-Tudor / H3K4me3 peptide binding. Potency, µM (series often up to 114 µM), for the others: at the top dose activity change, negative = inhibition, most hits filed as inhibitors. actives 4.4% (n = 390,000). AID 504339, 2011; further: potency means the concentration at half of the fitted maximal effect; on the % scale 0 is the no-effect control and ±100 the full control effect; nearly all actives have a fitted effect of over 50% in size
G9a inh-1: qHTS Assay for Inhibitors of Histone Lysine Methyltransferase G9a; Histone-lysine N-methyltransferase EHMT2 (Homo sapiens), Q96KQ7; actives 8.8% (n = 350,000); AID 504332, 2011; Potency, µM (titrated, usually from 102 µM), without a hit: top-dose activity, negative = inhibition, usual class: inhibitors; G9a H3K9 monomethylation, AlphaScreen, 2 h; further: potency means the concentration at half of the fitted maximal effect; on the % scale 0 is the no-effect control and ±100 the full control effect; nearly all actives have a fitted effect of over 75% in size
Target sequence (Q96KQ7 913-1193 limits assumed): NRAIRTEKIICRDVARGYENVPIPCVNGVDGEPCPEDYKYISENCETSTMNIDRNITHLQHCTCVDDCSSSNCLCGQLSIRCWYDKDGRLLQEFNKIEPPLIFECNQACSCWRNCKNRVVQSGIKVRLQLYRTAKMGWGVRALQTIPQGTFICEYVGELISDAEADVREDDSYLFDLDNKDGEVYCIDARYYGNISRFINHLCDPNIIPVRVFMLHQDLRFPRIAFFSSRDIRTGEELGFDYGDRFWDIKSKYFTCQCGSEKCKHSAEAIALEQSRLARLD
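Compounds were preincubated with 20 nM G9a for 15 min, after which biotinylated H3K9 peptide (500 nM) and SAM (20 uM) started a 2 h room-temperature reaction. Monomethylated product was quantified by antibody-based AlphaScreen chemiluminescence.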
JMJD2E confirm: Confirmation qHTS Assay for Inhibitors of Human Jumonji Domain Containing 2E (JMJD2E); shares compounds with JMJD2A Tudor inh; Recombinant JMJD2E, FDH-coupled NADH fluorescence (FDH is formaldehyde dehydrogenase); Potency, µM (highest dose often 56.8 µM), inactives show at the top dose activity change, negative = inhibition, hits mostly inhibitors; actives 93% (n = 140)
FDH counter: Counterscreen for JMJD2E Inhibitors: qHTS Assay for Inhibitors of Formaldehyde Dehydrogenase (FDH); AID 2680, 2010; shares compounds with JMJD2A Tudor inh; Potency, µM (titrated, usually from 56.7 µM), without a hit: at the top dose activity, negative = inhibition, most hits filed as inhibitors; FDH enzyme assay, NADH fluorescence kinetic; actives 10% (n = 140)
G9a inh-2: qHTS Assay for Inhibitors of Histone Lysine Methyltransferase G9a: Hit Confirmation; shares compounds with JMJD2A Tudor inh; G9a H3K9 monomethylation, AlphaScreen, 2 h; Potency, µM, actives largely listed as inhibitors; actives 89% (n = 370); AID 588344, 2011; further: potency means the concentration at half of the fitted maximal effect; nearly all actives have a fitted effect of over 65% in size
RGS4 inh: qHTS for Inhibitors of Regulator of G Protein Signaling(RGS) 4: Hit Validation; shares compounds with JMJD2A Tudor inh; RGS4 GAP activity, Transcreener GDP fluorescence polarization; Potency, µM, actives largely listed as inhibitors; actives 80% (n = 25); AID 602388, 2012
Target sequence (P49798 whole entry, looked up): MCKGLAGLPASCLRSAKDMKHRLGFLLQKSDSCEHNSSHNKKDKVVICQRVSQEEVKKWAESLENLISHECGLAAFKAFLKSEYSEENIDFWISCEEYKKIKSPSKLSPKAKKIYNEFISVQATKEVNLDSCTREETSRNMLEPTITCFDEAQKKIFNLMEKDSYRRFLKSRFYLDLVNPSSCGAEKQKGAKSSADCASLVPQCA
* = called active by the depositor; ? = inconclusive; . = not tested or not shown; [ ] = remark or other dose. Unless noted, the call rests on the fitted dose curve; in most records, active means well fitted curve in the direction sought with a large enough effect; inconclusive means small, poorly fitted or top-dose-only effect, or another doubt; inactive means no such curve, though single readings can be large; an effect the other way counts as inactive or inconclusive.

SMILES	CtBP-E1A inh	HP1b chromo inh	Six1-Eya2 blk	BAZ2B block	JMJD2A Tudor inh	G9a inh-1	G9a inh-2	others
Cc1ccc(-c2nc3ccccn3c2Nc2ccc3c(c2)OCO3)o1	.	?	.	35µM*	50µM*	7.9µM*	.	RGS4 inh=?
Cc1ccc(C)c(CN2C(=O)C3CCCN3c3ccc(C#N)cc32)c1 (stereo not given)	-7	45%	1	1%	5%	?	.
C=C1[C@@H]2CC[C@H](C2)C1(C)C	.	.	.	.	.	5%[12.7 µM]	.
O=S(=O)(NCc1ccc(Cl)cc1)c1ccc2[nH]c3c(c2c1)CCCC3	.	-19%	.	11%	?	-2%[59 µM]	.
O=C(OCC(=O)c1cccs1)c1ccccc1	10	46%	9	-34%	-4%	?	.
CC(Oc1ccc(S(=O)(=O)N2CCCC2)cc1[N+](=O)[O-])C(=O)N(C)c1ccccc1 (stereo not given)	0	24%	0	-1%	-6%	-12%[2.33 µM]	.
CC(C)(Oc1ccc(Cl)cc1)C(=O)NNC(=O)c1ccc(Br)o1	7	47%	3	-20%	-6%	12%	.
Cn1nc(C(=O)Nc2nc(-c3ccccn3)cs2)c2ccccc2c1=O	-91*	?	-91*	18µM*	22µM*	4.5µM*	.	RGS4 inh=11*
COc1ccc(O)c(CNc2ccccc2F)c1	.	3%	-13	.	-29%	?	28*
OCCCCNc1cccc2ccccc12	-9	-20%	-12	?	?	?	5.6*
Cc1cccc(NC(=O)C2SC(=Nc3c(C)cccc3C)C(C(=O)N3CCOCC3)=C2N)c1 (stereo not given)	-1	-23%	-17	-8%	?	1.6µM*	16*
COc1cc(CC(=O)OCC(=O)Nc2ccc(N3CCOCC3)cc2)cc(OC)c1OC	5	34%	2	-5%	-6%	?	.
O=C(/C=C/c1ccccc1)Nc1ccc(N2CCCCC2)cc1	9	-8%	-4	-31%	-18%	2.8µM*	2.2*
COc1ccc(N2CCN(Cc3nc(-c4ccc(Cl)cc4Cl)no3)CC2)cc1	?	?	?	35µM*	25µM*	2.2µM*	4.5*
COc1cccc(CNC(=O)Cn2nc(C)c([N+](=O)[O-])c2C)c1	.	20%	6	1%	-15%	-95%	.
Cc1ccc(-c2nonc2NC(=O)c2ccco2)cc1C	.	29%	.	-3%	-17%	-50%[59 µM]	.
CCOc1nc(NCCc2ccc(OC)c(OC)c2)nc(N2CCN(c3ccc(OC)cc3)CC2)n1	8	35%	-1	-24%	2%	?	2*
O=[S+]([O-])(c1ccc2ncsc2c1)N1CCN([S+](=O)([O-])c2c(F)cccc2F)CC1	.	.	.	.	-12%	.	.
Cc1ccc2oc(=O)c(-c3nc(-c4cccs4)no3)cc2c1	.	29%	.	-9%	-5%	-12%[59 µM]	.
O=C(O)CCn1c2ccccc2c2nc3ccccc3nc21	-18	45%	-12	11%	-4%	.	.
Cc1ccc(C(=O)Nc2ccc(N3CCCC3)cc2)cc1	-21	31%	-17	-8%	-4%	1.6µM*	1.3*
Cc1cccc(NC(=O)c2cccc(N3C(=O)CCC3=O)c2)c1	4	30%	2	4%	0%	14%	.
O=C(CNC(=O)c1ccc(Br)o1)Nc1ccc(N2CCCCCC2)cc1	-2	-11%	?	?	?	2.2µM*	1*
CC(C)c1ccc(N2C(=O)CC(Sc3ncn[nH]3)C2=O)cc1 (stereo not given)	-2	-73%	3	5%	7.1µM*	1.3µM*	.	JMJD2E confirm=5.6µM*;FDH counter=0.25µM*
Cc1csc(NC(=O)CSc2nc3sc(C)c(C)c3c(=O)[nH]2)n1	-15	?	-8	?	0%[57.1 µM]	?	0.89*
SMILES	CtBP-E1A inh	HP1b chromo inh	Six1-Eya2 blk	BAZ2B block	JMJD2A Tudor inh	G9a inh-1	G9a inh-2	others
COCc1cc(CN2CCCC2)c(O)c2ncccc12	-94*	27%	-91*	3.2µM*	8.9µM*	?	.	JMJD2E confirm=7.9µM*;FDH counter=-25%
CC(=O)Nc1ccc(N2CCCC2)cc1	-12	9%	-17	3%	-18%	?	6.3*
O=C1/C(=C/c2ccc(O)cc2)SC(=S)N1Cc1cccnc1	-2	10%	10	-1%	-5%	-45%[59 µM]	.
Cc1cccc(NC(=O)CSc2nnc3scc(-c4ccccc4)n23)c1	.	15%	.	1%	-4%	5%[59 µM]	.
Cc1ccc(OCc2nc3ccccc3n2CC(C)C)cc1	.	92%	.	40%	9%	?	.
O=C(Nc1ccc(F)cc1)Nc1ccccc1F	13	44%	0	-3%	-10%	23%	.
CC(C)c1ccc(Nc2c(-c3ccco3)nc3ccccn23)cc1	.	-9%	.	?	?	?	.	RGS4 inh=?
CCNC(=O)/C=C/c1cccc(Br)c1	.	.	.	.	.	-19%[12.7 µM]	.
CCN(c1ccc(NC(=O)CCc2nc3sc4c(c3c(=O)[nH]2)CCCC4)cc1)C(C)C	-7	-21%	-21	-33%	?	2.2µM*	2.2*
